Source: PubChem BioAssay
Values joined by “and” are separate entries in the source; they are usually repeats but may differ in a detail not shown here. Equal entries are not always repeated. Active and inactive are the calls of the source.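 Rule for the calls: active = z-score of at least 1.8 in each of two replicates, scored against plate mean and spread of sample wells; inactive = the rest.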

Test: viability rescue of complex I mutant cybrids, primary screen, cell-based, galactose medium, ATP luminescence (AID 1645843);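 note: positive z means more ATP and so rescue of galactose-driven cybrid death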
Conditions: complex I mutant cybrid cells, 72 h, hits give high values

| SMILES | z-score |
| --- | --- |
| CC[C@]1(O)CC2CN(CCc3c([nH]c4ccccc34)[C@@](C(=O)OC)(c3cc4c(cc3OC)N(C)[C@H]3[C@@](O)(C(=O)OC)[C@H](OC(C)=O)[C@]5(CC)C=CCN6CC[C@]43[C@@H]65)C2)C1 (stereo partly specified) | -1.85 (inactive) |
| Cc1coc2c1C(=O)C(=O)c1c-2ccc2c1CCCC2(C)C | -1.64 (inactive) |
| CCCCS(=N)(=O)CCC(N)C(=O)O (stereo unspecified) | -0.42 (inactive) |
| Nc1nc(N)c2nc(CNc3ccc(C(=O)NC(CCC(=O)O)C(=O)O)cc3)cnc2n1 (stereo unspecified) | 0.075 (inactive) |
| N#CC(c1ccc(Cl)cc1)c1c(Cl)cc(-n2ncc(=O)[nH]c2=O)cc1Cl (stereo unspecified) | -0.445 (inactive) |
| CC1=C(C(=O)O)N2C(=O)[C@@H](NC(=O)C(N)c3ccccc3)[C@H]2SC1 (stereo partly specified) | 0.41 (inactive) |
| CC1CC2C3CCC4=CC(=O)C=C[C@]4(C)[C@@]3(F)[C@@H](O)C[C@]2(C)[C@@]1(O)C(=O)CO (stereo partly specified) | 1.44 (inactive) |
| CC(C)(CO)[C@@H](O)C(=O)NCCC(=O)O | -0.065 (inactive) |
| CC(C)NC[C@H](O)COc1cccc2ccccc12 | -0.055 (inactive) and 0.085 (inactive) and -0.035 (inactive) |
| CN[C@@H]1[C@H](O[C@H]2[C@H](O[C@@H]3[C@@H](O)[C@H](O)[C@@H](N=C(N)N)[C@H](O)[C@H]3N=C(N)N)O[C@@H](C)[C@]2(O)C=O)O[C@@H](CO)[C@H](O)[C@H]1O | -0.095 (inactive) |
| Cc1c(-c2cnccn2)ssc1=S | -0.085 (inactive) |
